This excerpt belongs to a sample that is enriched for hits.
Methyltransferases = Primary Screen for Target Class Profiling of Small Molecule Inhibitors of Methyltransferases. purified enzyme, MTase-Glo SAH luminescence; stronger effect = lower value. calls only at 40 µM. actives 3.9% (n = 25,000). AID 1745853, 2022; call rule not given here
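Each enzyme was assayed with SAM and its substrate. SAH formation detected by MTase-Glo luminescence; single-point 40 uM screen[…].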
MTase-Glo counter = inhibits MTase-Glo coupling enzymes without methyltransferase | shares compounds with Methyltransferases | MTase-Glo coupled enzymes, SAH conversion luminescence, no MTase | Potency, µM (series often up to 57.3 µM), inactives show at the highest dose activity change, negative = inhibition, hits mostly inhibitors | actives 6% (n = 180) | AID 1745851; active means well fitted inhibition curve with a large enough effect; inconclusive means small, poorly fitted or top-dose-only effect; further: potency means the concentration at half of the fitted maximal effect
Numbers without * were called inactive; i = inactive; ? = inconclusive; + = active, no number; [ ] = dose if it differs, or a comment. On the % scale 0 is the no-effect control and ±100 the full control effect.

SMILES	Methyltransferases	others
Cc1ccc(NC(=O)N2CCc3c(c4ccccc4n3CC3CC3)C2)cc1	+	MTase-Glo counter=5.1%
COc1ccc(CC(=O)Nc2ccc3ncnc(N4CCCC4)c3c2)c(Cl)c1	+	MTase-Glo counter=?
NS(=O)(=O)c1ccc(C(=O)NC(Cc2ccncc2)C2CC(O)C2)cc1 (stereo not drawn)	i
Cc1ccc(Cl)cc1N(CC(=O)Nc1c(F)cccc1F)S(C)(=O)=O	i
CCN(CC)c1cc(CCC(=O)N2CCN(c3cccc(OC)c3)CC2)ccn1	+	MTase-Glo counter=-2.7%
O=C(Nc1ccc2c(N3CCCC3)ncnc2c1)c1cc(F)ccc1Cl	+	MTase-Glo counter=-1.7%
CC1CCC2(O1)C(C)(C)CC(O[C@@H]1O[C@H](CO[C@@H]3OC[C@](O)(CO)[C@H]3O)[C@@H](O)[C@H](O)[C@H]1O)CC2(C)O (stereo partly drawn)	i
COc1ccc(CNC(=O)O[C@H]2COCCN(c3nc4ccccc4o3)C2)cc1	i
CCC(C)NC(=O)c1ccc2c(=O)n(C)c3nn(CC(=O)NC4CCCCC4)c(=O)n3c2c1 (stereo not drawn)	i
O=C(Cc1ccsc1)Nc1ccc2c(N3CCCC3)ncnc2c1	+	MTase-Glo counter=-0.4%
CCc1cn(C[C@H](NC(=O)C2CCCC2)C(=O)O)c(=O)[nH]c1=O	i
CCCn1c(C)cnc1CC1CCN(C(=O)NCc2ccc(OC)cc2)C1 (stereo not drawn)	+	MTase-Glo counter=-3.7%
CNc1cccnc1OC1CCN(S(=O)(=O)c2ccc3c(c2)CCC3)C1 (stereo not drawn)	i
CCOc1ccc(N2C(=O)c3cc(-c4ccco4)nn3CC2(C)C(=O)NC2CCCCC2)cc1 (stereo not drawn)	i
Cc1cccc(COc2ccc3c(-c4ccccc4)cc(=O)oc3c2)c1	i
CN1C(=O)c2cc(NC(=O)c3ccccc3Cl)ccc2N2CCN=C12	i
COCCNC(=O)[C@@H]1C[C@H](Oc2ccccc2)CN1C(=O)c1cnccn1	i
CS(=O)(=O)N1CCN2C(=O)N(C3CCCCC3)C[C@H]2C1	i
Cc1ccc(C)c(N2CCN(C(=O)c3cc4n(n3)CC(C)(C(=O)NC3CCCC3)N(C)C4=O)CC2)c1 (stereo not drawn)	i
O=C(CCn1ccc2cc(S(=O)(=O)N3CCCCC3)ccc21)N1CCN(c2ccccn2)CC1	i
CCOC(=O)c1cc2n(n1)CC(C)(C(=O)NCc1ccc(F)cc1)N(CCc1ccc(OCC)cc1)C2=O (stereo not drawn)	i
Nc1nc(C2CC(O)C2)cc(N2CC(N3CCOCC3)C2)n1 (stereo not drawn)	i
CCNc1nccc(N2CCC(CC(=O)N3CCN(c4ccccc4F)CC3)CC2)n1	+	MTase-Glo counter=2.9%
O=C(OCc1ccccc1)N1CCOCC12CCN(Cc1c[nH]c3ccccc13)CC2	+	MTase-Glo counter=3.0%[85.7 µM]
O=C(Nc1ccncc1)c1cc([N+](=O)[O-])ccc1Cl	i
SMILES	Methyltransferases	others
CCCn1c(=O)c2ccc(C(=O)NC(C)CC)cc2n2c(=O)n(Cc3ccccc3F)nc12 (stereo not drawn)	i
COc1ccc(NC(=O)N2CCCC(CN3CCC(C)CC3)CC2)cc1 (stereo not drawn)	i
CN1C[C@@H]2CC[C@H](CC1=O)N2C(=O)c1cnn2cc(CCO)cnc12	i
O=C(c1ccc(C2CCCNC2)cc1)N1CCN(c2ccncc2)CC1 (stereo not drawn)	+	MTase-Glo counter=-3.3%
CC(C)Cn1c(=O)c2sccc2n2c(CCC(=O)NCc3ccncc3)nnc12	i
C#CCNCc1cc2cc(OCc3ccccc3)ccc2[nH]1	i
CCCn1c(=O)c2ccccc2n2c(SCC(=O)Nc3ccc(F)cc3)nnc12	i
CN(CCO)C[C@@H]1CN(C(=O)CCc2nc3ccc(F)cc3[nH]2)C[C@@H]1CO	i
NC1CCCCN(c2c(F)cc3c(=O)c(C(=O)O)cn(C4CC4)c3c2Cl)C1 (stereo not drawn)	i
c1ccc(CNc2nc(N3CCOc4ccccc43)nc3c2CCCC3)cc1	i
Cc1ccccc1CN1C(=O)c2cc(C(C)(C)C)nn2CC1(C)C(=O)NCc1ccccc1 (stereo not drawn)	i
COC(=O)[C@@H]1CN(C(=O)Nc2ccccc2)CCN1C(C)=O	i
CC1(C)N=C(c2ccccc2)C(=O)N1CC(=O)N1CCN(c2ccccc2F)CC1	i
COc1ccc(C2=CC(=O)OC2Cc2ccc(O)cc2)c(O)c1 (stereo not drawn)	i
CNC(=O)[C@@H](c1ccccc1)N1CCc2cc(OC)c(OC)cc2[C@@H]1CCc1ccc(C(F)(F)F)cc1	i
COC[C@H]1C[C@@H](NC(=O)Nc2cccnc2)[C@H](O)[C@@H]1O	i
Cc1cnc(-c2cccnc2)n1C1CCCN(CC2CCCCC2)C1 (stereo not drawn)	i
CC1CC(C)CN(S(=O)(=O)c2ccc3c(c2)oc(=O)n3CC(=O)Nc2ccc(F)cc2)C1 (stereo not drawn)	i
CNC(=O)N1CCC(C2CCN(C(=O)NCc3cccc(OC)c3)C2)CC1 (stereo not drawn)	i
NCC(=O)N1CCCC2(Cc3ccccc3CN2S(=O)(=O)c2ccccc2)C1 (stereo not drawn)	i
CCCn1c(=O)c2ccc(C(=O)NC3CCCCC3)cc2n2c(=O)n(Cc3ccc(F)cc3Cl)nc12	i
CC(C)n1nc(OC(C)(C)C(=O)Nc2ccccn2)c2cc(CN3CCOCC3)ccc21	i
COc1cccc(CCC(=O)N2CCC(OCC3CC3)C2)c1 (stereo not drawn)	i
O=S(=O)(NCCn1c(-c2ccncc2)nc2ccccc21)c1ccccc1	i
CC(CCc1ccccc1)NCC(O)c1ccc(O)c(C(N)=O)c1 (stereo not drawn)	i
SMILES	Methyltransferases	others
COc1ccc(CNC(=O)Cn2ccc3cc(S(=O)(=O)N4CCCC4)ccc32)c(OC)c1	i
CC1(C)C(=O)N(CCOc2ccccc2)[C@H]2CN(CC3CCOC3)C[C@H]2[S+]1(=O)[O-] (stereo partly drawn)	i
CNC(=O)[C@@H]1CN(C(=O)c2cc3cc(OC)ccc3[nH]2)C[C@H]1COC	i
O=C1OCC2(CCN(Cc3c[nH]c4ccccc34)C2)N1Cc1ccccc1 (stereo not drawn)	i
O=C(C1CCCC1)N1CC2(CCN(Cc3cccnc3)CC2)Cc2ccccc21	i
COc1cccc2c1OCCCN(Cc1cn(-c3ccccc3)nn1)C2	i
COc1ccc(NC(=O)C(C)(C)Oc2nn(CC3CC3)c3ccc(CN4CCCC4)cc23)cc1	+	MTase-Glo counter=4.9%
C=C1C(=O)O[C@H]2/C=C(/C)[C@@H](OC(C)=O)C/C=C(\C)C[C@@H](OC(=O)/C(=C/C)COC(=O)/C(=C/C)CO)[C@@H]12	i
CCCn1c(=O)c2ccccc2n2c(=O)n(Cc3ccccc3C)nc12	i
COc1ccccc1NC(=O)N1C[C@@H]2C[C@H](C1)c1c(/C=C/c3ccc(Cl)cc3)ccc(=O)n1C2	i
OCC(O)c1cc2n(n1)CCN(Cc1ccccc1Cn1cccn1)C2 (stereo not drawn)	i
Cn1cncc1CN1CCC2(CCN(C3CCOCC3)CC2)C(CO)C1 (stereo not drawn)	i
